# Inconclusive results are not listed. The source made the active and inactive calls. Unless noted, calls come from the whole dose curve.
# Test system: not listed separately
# Test: Stat Signaling Pathway (AID 446; active = well fitted curve in either direction with a large enough effect, not every such curve was filed as active;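 note: ME-180 cervical cancer cells given 40 pM IL-6 alongside compound; SIE-controlled beta-lactamase reporter measured as 460/530 nm FRET emission ratio; % is set by controls: 0 for no effect and ±100 for the full control effect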)
# Details: ME-180 (cervical carcinoma) SIE beta-lactamase reporter, IL-6 stimulated, 5 h; at 7.69 µM (top of the series) unless noted
# Summary of the method: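 Overnight-plated ME-180 cells bearing a STAT Inducible Element beta-lactamase reporter; 5 h co-exposure to compound and 40 pM IL-6; values normalized to 300 pM IL-6 and 125 nM JAK inhibitor controls.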
row,Compound,"activity, negative = inhibition"
1,CC(=O)N1CCC2(CC1)CN(Cc1ccccc1)C2,-5.51% (inactive)
2,Cn1cccc1C(=O)N1CCC2(CCN(C(=O)Nc3cccc(F)c3)CC2)CC1,-3.96% (inactive)
3,COCC(=O)N1CCC2(CC1)CCN(C(=O)Nc1ccc(OC)cc1)CC2,-0.498% (inactive)
4,COC(=O)N1CCC[C@@]2(CCN(c3ccncc3)C2)C1,-2.36% (inactive)
5,COC(=O)N1CCC2(CCN(C(=O)NC(C)C)CC2)CC1,-1.69% (inactive)
6,O=C(Nc1cccc(F)c1)N1CCC2(CCNCC2)CC1,-4.9% (inactive)
7,O=S(=O)(c1ccccc1)N1CCC2(CCN(C(c3ccccc3)c3ccccc3)CC2)CC1,-5.59% (inactive)
8,CC(C)NC(=O)N1CC[C@@]2(CCCN(C(=O)c3cccn3C)C2)C1,-1.46% (inactive)
9,CS(=O)(=O)N1CCC2(CCN(c3ccccc3)CC2)CC1,-0.282% (inactive)
10,CC(C)NC(=O)N1CC[C@@]2(CCCN(C(=O)Oc3ccccc3)C2)C1,-4.24% (inactive)
11,COc1ccc(NC(=O)N2CC[C@@]3(CCCNC3)C2)cc1,-0.259% (inactive)
12,O=C(c1ccncc1)N1CCC2(CC1)CN(c1ncccn1)C2,-10.2% (inactive)
13,COc1ccc(NC(=O)N2CC3(CCN(C(=O)c4cccn4C)CC3)C2)cc1,-11.3% (inactive)
14,COC(=O)N1CCC2(CC1)CN(C(=O)Nc1ccccc1)C2,1.2% (inactive)
15,COc1ccccc1CN1CC[C@@]2(CCCN(C(=O)c3c(C)noc3C)C2)C1,-3.34% (inactive)
16,CC(=O)N1CCC[C@@]2(CCN(Cc3ccccc3)C2)C1,-3.06% (inactive)
17,O=C(c1csnn1)N1CCC2(CCCN(Cc3cc(C(F)(F)F)cc(C(F)(F)F)c3)C2)CC1,3.73% (inactive)
18,CS(=O)(=O)N1CCC2(CC1)CN(C(=O)Nc1ccccc1)C2,8.65% (inactive)
19,O=C(Nc1cccc(F)c1)N1CCC2(CC1)CCN(C(=O)c1csnn1)CC2,-9.77% (inactive)
20,COCC(=O)N1CCC2(CCCN(C(=O)Nc3cccc(F)c3)C2)CC1,-4.68% (inactive)

row,Compound,"activity, negative = inhibition"
1,COc1ccc(NC(=O)N2CCC3(CC2)CCN(C(=O)c2cnccn2)CC3)cc1,0.353% (inactive)
2,O=C(Nc1ccccc1)N1CCC2(CC1)CCN(C(=O)c1csnn1)CC2,-9.72% (inactive)
3,COC(=O)N1CCC[C@@]2(CCN(C(=O)Nc3ccccc3)C2)C1,-0.455% (inactive)
4,COc1ccc(C(=O)N2CCC3(CCCN(Cc4ccncc4)C3)CC2)cc1,2.74% (inactive)
5,O=C(c1cc(C(F)(F)F)cc(C(F)(F)F)c1)N1CCC[C@@]2(CCN(Cc3ccncc3)C2)C1,-8.97% (inactive)
6,COc1ccc(NC(=O)N2CC3(CCN(C(=O)c4c(C)noc4C)CC3)C2)cc1,-8.69% (inactive)
7,O=C(Nc1ccccc1)N1CCC2(CC1)CCN(C(=O)c1cnccn1)CC2,2.97% (inactive)
8,COC(=O)N1CCC2(CC1)CN(c1cccc(-c3ccccc3)c1)C2,4.85% (inactive)
9,COCC(=O)N1CCC[C@@]2(CCN(c3ncccn3)C2)C1,-2.01% (inactive)
10,O=C(Nc1cccc(F)c1)N1CC2(CCN(C(=O)c3csnn3)CC2)C1,-8.23% (inactive)
11,COCC(=O)N1CCC2(CC1)CN(C(=O)Nc1cccc(C#N)c1)C2,11.7% (inactive)
12,CC(C)NC(=O)N1CCC2(CC1)CCN(S(C)(=O)=O)CC2,4.06% (inactive)
13,O=C(c1csnn1)N1CCC2(CC1)CN(c1ccncc1)C2,-7.18% (inactive)
14,COCC(=O)N1CCC2(CC1)CCN(C(=O)Nc1cccc(F)c1)CC2,-5.26% (inactive)
15,O=C(c1cnccn1)N1CCC2(CCN(Cc3nccs3)CC2)CC1,3.3% (inactive)
16,CC(=O)N1CCC2(CC1)CN(c1ccncc1)C2,0.403% (inactive)
17,CS(=O)(=O)N1CCC2(CCN(C(=O)Nc3cccc(F)c3)CC2)CC1,-6.54% (inactive)
18,O=C(Nc1ccccc1)N1CC[C@@]2(CCCN(C(=O)c3ccco3)C2)C1,-3.48% (inactive)
19,CS(=O)(=O)N1CCC[C@@]2(CCN(C(=O)Nc3ccccc3)C2)C1,-10.3% (inactive)
20,Cc1noc(C)c1C(=O)N1CCC[C@@]2(CCN(C(=O)NC(C)C)C2)C1,-12.3% (inactive)

# Biological target: Glucocorticoid receptor (Homo sapiens) (UniProt P04150)
# Test: GR-EFC Redistribution (AID 451); note: potency is the fitted concentration of half-maximal effect
# Details: CHO-K1 GR-EFC translocation, beta-gal luminescence, 2 h
# Summary of the method: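 Translocation of GR-ED fusion to nuclear EA restores b-gal, read by luminescence after 1 h room-temperature detection. Engineered CHO-K1 biosensor cells, 1,000/well, exposed 2 h at 37 C to titrations up to 46 uM final.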
# Chain of Glucocorticoid receptor (Homo sapiens) (P04150 whole entry, looked up): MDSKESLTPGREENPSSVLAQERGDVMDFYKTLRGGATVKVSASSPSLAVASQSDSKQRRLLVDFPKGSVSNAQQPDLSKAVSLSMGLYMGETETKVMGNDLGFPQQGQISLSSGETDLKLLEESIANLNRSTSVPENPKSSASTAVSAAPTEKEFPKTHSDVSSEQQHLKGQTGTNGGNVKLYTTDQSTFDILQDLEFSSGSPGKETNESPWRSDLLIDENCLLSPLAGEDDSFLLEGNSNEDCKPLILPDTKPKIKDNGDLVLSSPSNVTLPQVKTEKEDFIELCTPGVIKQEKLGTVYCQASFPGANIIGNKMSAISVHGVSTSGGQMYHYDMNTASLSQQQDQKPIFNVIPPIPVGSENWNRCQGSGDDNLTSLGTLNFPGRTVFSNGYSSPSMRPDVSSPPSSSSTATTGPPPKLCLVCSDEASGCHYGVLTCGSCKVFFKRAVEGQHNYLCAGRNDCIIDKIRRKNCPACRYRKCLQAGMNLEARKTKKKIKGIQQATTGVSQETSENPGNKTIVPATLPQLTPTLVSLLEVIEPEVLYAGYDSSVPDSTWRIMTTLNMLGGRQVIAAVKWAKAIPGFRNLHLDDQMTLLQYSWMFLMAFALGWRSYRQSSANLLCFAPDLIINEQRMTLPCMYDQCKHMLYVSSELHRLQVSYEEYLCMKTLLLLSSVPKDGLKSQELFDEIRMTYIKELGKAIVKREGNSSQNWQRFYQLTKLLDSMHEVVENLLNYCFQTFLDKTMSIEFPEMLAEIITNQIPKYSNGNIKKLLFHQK
row,Compound,Potency
1,CC(=O)N1CCC2(CC1)CN(Cc1ccccc1)C2,> 46 µM (inactive)
2,Cn1cccc1C(=O)N1CCC2(CCN(C(=O)Nc3cccc(F)c3)CC2)CC1,> 46 µM (inactive)
3,COCC(=O)N1CCC2(CC1)CCN(C(=O)Nc1ccc(OC)cc1)CC2,> 46 µM (inactive)
4,COC(=O)N1CCC[C@@]2(CCN(c3ccncc3)C2)C1,> 46 µM (inactive)
5,COC(=O)N1CCC2(CCN(C(=O)NC(C)C)CC2)CC1,> 46 µM (inactive)
6,O=C(Nc1cccc(F)c1)N1CCC2(CCNCC2)CC1,> 46 µM (inactive)
7,O=S(=O)(c1ccccc1)N1CCC2(CCN(C(c3ccccc3)c3ccccc3)CC2)CC1,> 46 µM (inactive)
8,CC(C)NC(=O)N1CC[C@@]2(CCCN(C(=O)c3cccn3C)C2)C1,> 46 µM (inactive)
9,CS(=O)(=O)N1CCC2(CCN(c3ccccc3)CC2)CC1,> 46 µM (inactive)
10,CC(C)NC(=O)N1CC[C@@]2(CCCN(C(=O)Oc3ccccc3)C2)C1,> 46 µM (inactive)
11,COc1ccc(NC(=O)N2CC[C@@]3(CCCNC3)C2)cc1,> 46 µM (inactive)
12,O=C(c1ccncc1)N1CCC2(CC1)CN(c1ncccn1)C2,> 46 µM (inactive)
13,COc1ccc(NC(=O)N2CC3(CCN(C(=O)c4cccn4C)CC3)C2)cc1,> 46 µM (inactive)
14,COC(=O)N1CCC2(CC1)CN(C(=O)Nc1ccccc1)C2,> 46 µM (inactive)
15,COc1ccccc1CN1CC[C@@]2(CCCN(C(=O)c3c(C)noc3C)C2)C1,> 46 µM (inactive)
16,CC(=O)N1CCC[C@@]2(CCN(Cc3ccccc3)C2)C1,> 46 µM (inactive)
17,O=C(c1csnn1)N1CCC2(CCCN(Cc3cc(C(F)(F)F)cc(C(F)(F)F)c3)C2)CC1,> 46 µM (inactive)
18,CS(=O)(=O)N1CCC2(CC1)CN(C(=O)Nc1ccccc1)C2,> 46 µM (inactive)
19,O=C(Nc1cccc(F)c1)N1CCC2(CC1)CCN(C(=O)c1csnn1)CC2,> 46 µM (inactive)
20,COCC(=O)N1CCC2(CCCN(C(=O)Nc3cccc(F)c3)C2)CC1,> 46 µM (inactive)

row,Compound,Potency
1,COc1ccc(NC(=O)N2CCC3(CC2)CCN(C(=O)c2cnccn2)CC3)cc1,> 46 µM (inactive)
2,O=C(Nc1ccccc1)N1CCC2(CC1)CCN(C(=O)c1csnn1)CC2,> 46 µM (inactive)
3,COC(=O)N1CCC[C@@]2(CCN(C(=O)Nc3ccccc3)C2)C1,> 46 µM (inactive)
4,COc1ccc(C(=O)N2CCC3(CCCN(Cc4ccncc4)C3)CC2)cc1,> 46 µM (inactive)
5,O=C(c1cc(C(F)(F)F)cc(C(F)(F)F)c1)N1CCC[C@@]2(CCN(Cc3ccncc3)C2)C1,> 46 µM (inactive)
6,COc1ccc(NC(=O)N2CC3(CCN(C(=O)c4c(C)noc4C)CC3)C2)cc1,> 46 µM (inactive)
7,O=C(Nc1ccccc1)N1CCC2(CC1)CCN(C(=O)c1cnccn1)CC2,> 46 µM (inactive)
8,COC(=O)N1CCC2(CC1)CN(c1cccc(-c3ccccc3)c1)C2,> 46 µM (inactive)
9,COCC(=O)N1CCC[C@@]2(CCN(c3ncccn3)C2)C1,> 46 µM (inactive)
10,O=C(Nc1cccc(F)c1)N1CC2(CCN(C(=O)c3csnn3)CC2)C1,> 46 µM (inactive)
11,COCC(=O)N1CCC2(CC1)CN(C(=O)Nc1cccc(C#N)c1)C2,> 46 µM (inactive)
12,CC(C)NC(=O)N1CCC2(CC1)CCN(S(C)(=O)=O)CC2,> 46 µM (inactive)
13,O=C(c1csnn1)N1CCC2(CC1)CN(c1ccncc1)C2,> 46 µM (inactive)
14,COCC(=O)N1CCC2(CC1)CCN(C(=O)Nc1cccc(F)c1)CC2,> 46 µM (inactive)
15,O=C(c1cnccn1)N1CCC2(CCN(Cc3nccs3)CC2)CC1,> 46 µM (inactive)
16,CC(=O)N1CCC2(CC1)CN(c1ccncc1)C2,> 46 µM (inactive)
17,CS(=O)(=O)N1CCC2(CCN(C(=O)Nc3cccc(F)c3)CC2)CC1,> 46 µM (inactive)
18,O=C(Nc1ccccc1)N1CC[C@@]2(CCCN(C(=O)c3ccco3)C2)C1,> 46 µM (inactive)
19,CS(=O)(=O)N1CCC[C@@]2(CCN(C(=O)Nc3ccccc3)C2)C1,> 46 µM (inactive)
20,Cc1noc(C)c1C(=O)N1CCC[C@@]2(CCN(C(=O)NC(C)C)C2)C1,> 46 µM (inactive)
